Data published in PubChem BioAssay (EPA / NIEHS).
Results filed as inconclusive are left out. Active and inactive are the calls of the source. Rule for the calls, unless noted: active = hit-call score of the fitted dose curve at least 0.9, where 1 is the maximum; inactive = score below 0.9.

Columns and labels:
[1] = molecular target: Paired box protein Pax-6 (Homo sapiens) (UniProt P26367); assay: ATG_Pax6_CIS: Attagene CIS-FACTORIAL HepG2 Assay for human Paired Box 6 (PAX6) (AID 2282956); settings: HepG2 CIS-FACTORIAL PAX6 reporter transcription, RNA readout; actives raise or lower the signal
Paired box protein Pax-6 (Homo sapiens), sequence (P26367 whole entry, looked up): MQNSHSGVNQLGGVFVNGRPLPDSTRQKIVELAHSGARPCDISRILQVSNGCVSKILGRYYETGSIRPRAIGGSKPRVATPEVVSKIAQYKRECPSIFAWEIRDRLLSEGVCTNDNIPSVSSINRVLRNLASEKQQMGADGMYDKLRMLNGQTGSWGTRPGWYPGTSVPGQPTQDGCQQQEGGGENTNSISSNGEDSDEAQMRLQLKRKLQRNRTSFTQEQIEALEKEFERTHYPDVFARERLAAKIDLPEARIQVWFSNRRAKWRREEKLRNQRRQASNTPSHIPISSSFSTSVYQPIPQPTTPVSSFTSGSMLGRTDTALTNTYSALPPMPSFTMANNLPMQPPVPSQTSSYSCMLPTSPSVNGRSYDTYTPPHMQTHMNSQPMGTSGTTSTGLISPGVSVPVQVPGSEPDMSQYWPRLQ
How it was run: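 HepG2 cells transiently transfected with cis-promoter-driven multiplexed reporter units sensing endogenous transcription factor activity; 24 h chemical exposure. Reporter mRNA quantified by RT-PCR, 6-FAM labelling, HpaI digestion and capillary electrophoresis; bidirectional fit versus DMSO baseline.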

[2] = ATG_PXRE_CIS: Attagene CIS-FACTORIAL HepG2 Assay for human Pregnane X Receptor Element (PXRE) (AID 2282957); settings: HepG2 Attagene CIS-FACTORIAL PXRE reporter, mRNA; actives raise or lower the signal
How it was run: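 Cells: HepG2, transiently transfected reporter units under cis promoter control. Exposure: 24 h. Detection: reporter mRNA via RT-PCR/CE fluorescence; bidirectional fitting, DMSO-referenced.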

[3] = ATG_PPRE_CIS: Attagene CIS-FACTORIAL HepG2 Assay for human Peroxisome Proliferator-activated Response Element (PPRE) (AID 2282958); settings: HepG2 PPRE cis-element reporter, Attagene transcription factor profiling; actives raise or lower the signal
How it was run: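 In this cell-based multiplex, a PPRE cis element drives a reporter sequence in transiently transfected HepG2 cells. Following 24 h treatment, labeled cDNA amplicons are sized and quantified by capillary electrophoresis, with DMSO defining baseline.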

[4] = ATG_RORE_CIS: Attagene CIS-FACTORIAL HepG2 Assay for human RAR-related Orphan Receptor Element (RORE) (AID 2282959); settings: HepG2 Attagene cis-factorial RORE reporter, mRNA; actives raise or lower the signal
How it was run: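 Endogenous factor activity at a cis response element is read as reporter transcript levels in HepG2 cells, 24 h post-dose. Transcripts are quantified by RT-PCR with capillary electrophoresis, and data fitted in both directions against DMSO.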

[5] = ATG_Sox_CIS: Attagene CIS-FACTORIAL HepG2 Assay for human SRY-box transcription factor (SOX) (AID 2282960); settings: HepG2 Attagene cis-factorial SOX reporter, mRNA; actives raise or lower the signal
How it was run: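 Measures mRNA induction of a SOX1-associated reporter in HepG2 after 24 h dosing. Fluorescently labelled RT-PCR fragments are separated by capillary electrophoresis, and gain or loss relative to DMSO control is fitted.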

[6] = molecular target: Transcription factor Sp1 (Homo sapiens) (UniProt P08047); assay: ATG_Sp1_CIS: Attagene CIS-FACTORIAL HepG2 Assay for human Specificity Protein 1 (Sp1) (AID 2282961); settings: HepG2 Sp1 cis-reporter transcription, actives raise or lower the signal
Transcription factor Sp1 (Homo sapiens), sequence (P08047 whole entry, looked up): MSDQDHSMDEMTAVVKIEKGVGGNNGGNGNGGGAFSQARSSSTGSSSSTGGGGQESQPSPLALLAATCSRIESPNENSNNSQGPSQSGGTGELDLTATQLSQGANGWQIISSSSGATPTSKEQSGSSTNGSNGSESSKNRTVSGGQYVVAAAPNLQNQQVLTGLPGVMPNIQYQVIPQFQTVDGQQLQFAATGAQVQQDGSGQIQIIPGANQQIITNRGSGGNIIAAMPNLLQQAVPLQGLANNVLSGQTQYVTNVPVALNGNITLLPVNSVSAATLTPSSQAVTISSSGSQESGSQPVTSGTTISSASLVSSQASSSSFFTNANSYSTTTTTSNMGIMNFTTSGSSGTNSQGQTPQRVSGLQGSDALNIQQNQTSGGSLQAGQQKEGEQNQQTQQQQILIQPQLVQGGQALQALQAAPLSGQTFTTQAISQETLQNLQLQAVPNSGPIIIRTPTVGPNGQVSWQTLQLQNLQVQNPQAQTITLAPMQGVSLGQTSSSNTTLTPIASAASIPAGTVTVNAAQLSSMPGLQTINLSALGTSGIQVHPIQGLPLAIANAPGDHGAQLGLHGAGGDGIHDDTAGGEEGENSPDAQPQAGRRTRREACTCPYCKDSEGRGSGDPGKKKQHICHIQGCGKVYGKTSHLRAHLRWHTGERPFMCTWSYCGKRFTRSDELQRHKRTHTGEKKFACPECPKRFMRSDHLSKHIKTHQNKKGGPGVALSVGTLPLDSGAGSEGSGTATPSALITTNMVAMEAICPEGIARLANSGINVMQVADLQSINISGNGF
How it was run: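 Cells: HepG2, transiently transfected with cis-regulated multiplexed reporters. Exposure: 24 h. Detection: reporter transcripts amplified, fluorescently labeled, restriction-digested and sized by capillary electrophoresis. Analysis: bidirectional fit relative to DMSO.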

[7] = ATG_SREBP_CIS: Attagene CIS-FACTORIAL HepG2 Assay for human Sterol Regulatory Element Binding (SREBP) (AID 2282962); settings: HepG2 Attagene cis-factorial SREBP reporter, mRNA; actives raise or lower the signal
How it was run: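 HepG2 cells transiently transfected with multiplexed cis-promoter reporter units sensing endogenous transcription factors; reporter mRNA measured 24 h after dosing by RT-PCR, 6-FAM labeling, HpaI digestion and capillary electrophoresis. Bidirectional fit versus DMSO.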

[8] = molecular target: Signal transducer and activator of transcription 3 (Homo sapiens) (UniProt P40763); assay: ATG_STAT3_CIS: Attagene CIS-FACTORIAL HepG2 Assay for human Signal Transducer and Activator of Transcription 3 (STAT3) (AID 2282963); settings: HepG2, Attagene cis-factorial STAT3 reporter transcription; actives raise or lower the signal
Signal transducer and activator of transcription 3 (Homo sapiens), sequence (P40763 whole entry, looked up): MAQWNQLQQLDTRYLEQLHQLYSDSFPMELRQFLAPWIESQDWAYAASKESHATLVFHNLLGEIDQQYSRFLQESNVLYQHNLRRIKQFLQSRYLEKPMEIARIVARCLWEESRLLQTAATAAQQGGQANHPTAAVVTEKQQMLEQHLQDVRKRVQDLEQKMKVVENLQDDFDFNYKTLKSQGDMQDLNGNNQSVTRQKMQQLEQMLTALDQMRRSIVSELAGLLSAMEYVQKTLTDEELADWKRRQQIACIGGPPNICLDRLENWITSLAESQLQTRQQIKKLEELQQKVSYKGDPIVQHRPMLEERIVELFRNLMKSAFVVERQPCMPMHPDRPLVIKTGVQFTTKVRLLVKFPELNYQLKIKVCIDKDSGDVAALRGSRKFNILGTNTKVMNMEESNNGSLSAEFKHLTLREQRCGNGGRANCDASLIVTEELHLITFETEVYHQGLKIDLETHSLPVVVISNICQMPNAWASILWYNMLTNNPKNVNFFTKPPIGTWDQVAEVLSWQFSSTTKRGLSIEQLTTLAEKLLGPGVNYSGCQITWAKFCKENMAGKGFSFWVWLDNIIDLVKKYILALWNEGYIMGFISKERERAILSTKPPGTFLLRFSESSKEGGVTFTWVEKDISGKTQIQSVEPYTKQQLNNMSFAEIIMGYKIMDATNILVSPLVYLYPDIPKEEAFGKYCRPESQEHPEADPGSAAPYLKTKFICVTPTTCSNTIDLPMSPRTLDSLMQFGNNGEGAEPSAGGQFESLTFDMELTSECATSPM
How it was run: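 HepG2 cells transiently transfected with multiple cis-element-driven reporter units report endogenous transcription factor activity. After 24 h compound exposure, reporter mRNA is measured by RT-PCR, 6-FAM labelling, HpaI digestion and capillary electrophoresis. Fitted bidirectionally versus DMSO.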

[9] = ATG_TCF_b_cat_CIS: Attagene CIS-FACTORIAL HepG2 Assay for human T-Cell-Factor with beta-catenin (TCF/b-cat) (AID 2282965); settings: HepG2 TCF/beta-catenin cis-reporter transcription, actives raise or lower the signal
How it was run: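 HepG2 cells transiently transfected with cis-promoter-driven multiplexed reporter units; reporter mRNA measured 24 h after dosing by RT-PCR, FAM labelling, HpaI digestion and capillary electrophoresis. Bidirectional fitting relative to DMSO baseline.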

[10] = ATG_TAL_CIS: Attagene CIS-FACTORIAL HepG2 Assay for human TAL Basal Promoter (AID 2282966); settings: HepG2 Attagene cis-factorial TAL promoter reporter; actives raise or lower the signal;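 note: background control endpoint measuring basal TAL promoter reporter mRNA not a specific factor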
How it was run: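 RT-PCR plus capillary electrophoresis quantifies reporter mRNA induction in transiently transfected HepG2 cells after 24 h chemical treatment. DMSO serves as negative control and baseline for bidirectional fitting.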

[11] = ATG_VDRE_CIS: Attagene CIS-FACTORIAL HepG2 Assay for human Vitamin D Receptor Element (VDRE) (AID 2282968); settings: HepG2 VDRE cis-reporter transcription, actives raise or lower the signal
How it was run: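 Transiently transfected HepG2 cells carrying cis-regulated reporter transcription units were exposed for 24 h. Reporter mRNA was measured by RT-PCR with fluorescent labelling and capillary electrophoresis, and fitted in both directions against DMSO.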

[12] = molecular target: Nuclear receptor subfamily 1 group I member 3 (Homo sapiens) (UniProt Q14994); assay: ATG_CAR_TRANS: Attagene TRANS-FACTORIAL HepG2 Assay for human Constitutive Androstane Receptor (CAR) (AID 2282969; active = hit-call score of the fitted dose curve at least 0.9, where 1 is the maximum;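 note: activators raise reporter mRNA above DMSO so AC50 marks induction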); settings: HepG2 Attagene TRANS-FACTORIAL CAR reporter
Nuclear receptor subfamily 1 group I member 3 (Homo sapiens), sequence (Q14994 whole entry, looked up, the tested form may be a part): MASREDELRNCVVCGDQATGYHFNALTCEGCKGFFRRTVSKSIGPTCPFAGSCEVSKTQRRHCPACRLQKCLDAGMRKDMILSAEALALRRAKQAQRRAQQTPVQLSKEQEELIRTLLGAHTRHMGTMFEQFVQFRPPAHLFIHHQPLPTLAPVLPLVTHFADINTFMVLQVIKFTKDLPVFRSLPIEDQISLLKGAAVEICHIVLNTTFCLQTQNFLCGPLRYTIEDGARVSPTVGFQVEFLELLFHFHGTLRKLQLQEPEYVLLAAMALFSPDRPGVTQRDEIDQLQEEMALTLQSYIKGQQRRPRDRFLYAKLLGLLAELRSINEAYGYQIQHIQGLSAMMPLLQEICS
How it was run: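 HepG2 cells transiently transfected with GAL4-UAS reporter units; TRANS format reads activity of exogenous chimeric NR-Gal4 protein. After 24 h dosing, reporter mRNA quantified by RT-PCR, 6-FAM labelling and capillary electrophoresis; gain of signal fitted against DMSO.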

[13] = molecular target: X-box-binding protein 1 (Homo sapiens) (UniProt P17861); assay: ATG_Xbp1_CIS: Attagene CIS-FACTORIAL HepG2 Assay for human X-box Binding Protein 1 (XBP1) (AID 2282972); settings: HepG2 XBP1 cis-element reporter, Attagene multiplex; actives raise or lower the signal
X-box-binding protein 1 (Homo sapiens), sequence (P17861 whole entry, looked up): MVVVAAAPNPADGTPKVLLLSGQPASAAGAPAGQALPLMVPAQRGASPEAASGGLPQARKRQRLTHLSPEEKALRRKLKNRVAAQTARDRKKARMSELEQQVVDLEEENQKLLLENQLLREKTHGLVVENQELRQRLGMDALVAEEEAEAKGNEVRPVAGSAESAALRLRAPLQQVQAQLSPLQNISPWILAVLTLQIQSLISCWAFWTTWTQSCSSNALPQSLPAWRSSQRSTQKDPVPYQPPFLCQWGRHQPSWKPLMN
How it was run: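 HepG2 cells transiently transfected with multiple cis-element reporter units report endogenous TF activity; 24 h exposure, then reporter mRNA measured by RT-PCR, 6-FAM labelling, HpaI digestion and capillary electrophoresis. Bidirectional fitting versus DMSO.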

[14] = ATG_M_19_TRANS: Attagene TRANS-FACTORIAL HepG2 Assay for M19 Transcription Factor (Internal Marker) (AID 2282974; active = hit-call score of the fitted dose curve at least 0.9, where 1 is the maximum); settings: HepG2 Attagene TRANS-FACTORIAL M19 internal marker reporter
How it was run: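 Reporter mRNA induction was measured in transfected HepG2 cells 24 h after dosing. Endpoint fitted upward relative to DMSO and serves as a background control within the multiplexed TRANS panel.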

[15] = ATG_GAL4_TRANS: Attagene TRANS-FACTORIAL HepG2 Assay for GAL4 (Internal Marker) (AID 2282976; active = hit-call score of the fitted dose curve at least 0.9, where 1 is the maximum); settings: HepG2 Attagene TRANS GAL4 internal marker reporter
How it was run: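 In transfected human HepG2 liver cells dosed 24 h, GAL4 reporter mRNA serves as a baseline marker. Detection by RT-PCR with fluorescent capillary electrophoresis, activity fitted upward relative to DMSO.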

[16] = ATG_TA_CIS: Attagene CIS-FACTORIAL HepG2 Assay for human TA Basal Promoter (AID 2282964); settings: HepG2 Attagene CIS-factorial TA basal promoter reporter; actives raise or lower the signal
How it was run: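 Cis-factorial format in HepG2: reporters report endogenous factors, not chimeric Gal4 fusions. After 24 h treatment, reporter transcripts were measured by RT-PCR-capillary electrophoresis fluorescence, analysed bidirectionally versus DMSO.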

[17] = ATG_TGFb_CIS: Attagene CIS-FACTORIAL HepG2 Assay for human Transforming Growth Factor (TGF) (AID 2282967); settings: HepG2 Attagene CIS TGFb reporter, mRNA transcription; actives raise or lower the signal
How it was run: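 Multiplexed cis-reporter HepG2 system, 24 h treatment; mRNA induction read by fluorescence after RT-PCR and CE; DMSO negative control, bidirectional curve fitting.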

[18] = molecular target: Estrogen receptor (Homo sapiens) (UniProt P03372); assay: ATG_ERa_TRANS: Attagene TRANS-FACTORIAL HepG2 Assay for human Estrogen Receptor alpha (ERa) (AID 2282970; active = hit-call score of the fitted dose curve at least 0.9, where 1 is the maximum); settings: HepG2 Attagene TRANS ERa GAL4 reporter, mRNA
Estrogen receptor (Homo sapiens), sequence (P03372 whole entry, looked up, the tested form may be a part): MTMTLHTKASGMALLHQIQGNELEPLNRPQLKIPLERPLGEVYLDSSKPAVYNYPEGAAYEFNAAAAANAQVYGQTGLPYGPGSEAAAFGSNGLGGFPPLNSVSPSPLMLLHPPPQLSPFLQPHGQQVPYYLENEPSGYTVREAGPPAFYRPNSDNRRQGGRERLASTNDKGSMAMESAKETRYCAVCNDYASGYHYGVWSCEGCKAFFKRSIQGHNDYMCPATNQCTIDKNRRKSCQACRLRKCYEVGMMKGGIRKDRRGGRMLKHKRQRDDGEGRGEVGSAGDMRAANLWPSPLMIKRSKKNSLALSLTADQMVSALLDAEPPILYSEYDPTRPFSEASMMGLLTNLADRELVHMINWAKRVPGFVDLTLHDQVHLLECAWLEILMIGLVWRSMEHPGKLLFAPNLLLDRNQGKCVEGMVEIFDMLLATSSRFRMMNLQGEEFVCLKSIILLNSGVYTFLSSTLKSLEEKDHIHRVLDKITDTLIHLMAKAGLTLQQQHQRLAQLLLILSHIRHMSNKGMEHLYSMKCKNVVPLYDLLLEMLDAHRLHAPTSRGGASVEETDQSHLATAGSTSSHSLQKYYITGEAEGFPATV
How it was run: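 Cells: HepG2, transiently transfected. Construct: GAL4-UAS reporter units regulated by exogenous NR-Gal4 chimeras. Time: 24 h. Detection: reporter mRNA by RT-PCR, capillary electrophoresis, fluorescence. Baseline: DMSO, upward fitting.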

[19] = molecular target: Steroid hormone receptor ERR1 (Homo sapiens) (UniProt P11474); assay: ATG_ERRa_TRANS: Attagene TRANS-FACTORIAL HepG2 Assay for human Estrogen-Related Receptor alpha (ERRa) (AID 2282971; active = hit-call score of the fitted dose curve at least 0.9, where 1 is the maximum); settings: HepG2 Attagene TRANS reporter, ERRa transactivation
Steroid hormone receptor ERR1 (Homo sapiens), sequence (P11474 whole entry, looked up, the tested form may be a part): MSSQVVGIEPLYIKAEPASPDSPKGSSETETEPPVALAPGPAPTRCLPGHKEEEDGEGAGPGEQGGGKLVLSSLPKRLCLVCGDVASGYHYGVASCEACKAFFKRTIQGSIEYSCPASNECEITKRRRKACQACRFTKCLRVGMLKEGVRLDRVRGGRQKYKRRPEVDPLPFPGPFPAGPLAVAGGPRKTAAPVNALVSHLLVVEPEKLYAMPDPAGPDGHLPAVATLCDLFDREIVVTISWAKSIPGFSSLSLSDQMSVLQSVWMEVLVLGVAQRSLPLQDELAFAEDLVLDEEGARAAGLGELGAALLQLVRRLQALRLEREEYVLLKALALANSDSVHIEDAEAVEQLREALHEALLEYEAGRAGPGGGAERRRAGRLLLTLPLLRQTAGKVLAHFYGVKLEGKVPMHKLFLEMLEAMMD
How it was run: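 Reporter transcripts from ERRa-Gal4 chimera activity measured in transiently transfected human HepG2 cells 24 hours after dosing, using RT-PCR with 6-FAM primer extension, HpaI digestion and capillary electrophoresis; DMSO is baseline.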

[20] = molecular target: Estrogen-related receptor gamma (Homo sapiens) (UniProt P62508); assay: ATG_ERRg_TRANS: Attagene TRANS-FACTORIAL HepG2 Assay for human Estrogen-Related Receptor gamma (ERRg) (AID 2282977; active = hit-call score of the fitted dose curve at least 0.9, where 1 is the maximum;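 note: hits increase reporter signal over DMSO so potencies reflect activators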); settings: HepG2 Attagene TRANS reporter, ERRg transactivation
Estrogen-related receptor gamma (Homo sapiens), sequence (P62508 whole entry, looked up, the tested form may be a part): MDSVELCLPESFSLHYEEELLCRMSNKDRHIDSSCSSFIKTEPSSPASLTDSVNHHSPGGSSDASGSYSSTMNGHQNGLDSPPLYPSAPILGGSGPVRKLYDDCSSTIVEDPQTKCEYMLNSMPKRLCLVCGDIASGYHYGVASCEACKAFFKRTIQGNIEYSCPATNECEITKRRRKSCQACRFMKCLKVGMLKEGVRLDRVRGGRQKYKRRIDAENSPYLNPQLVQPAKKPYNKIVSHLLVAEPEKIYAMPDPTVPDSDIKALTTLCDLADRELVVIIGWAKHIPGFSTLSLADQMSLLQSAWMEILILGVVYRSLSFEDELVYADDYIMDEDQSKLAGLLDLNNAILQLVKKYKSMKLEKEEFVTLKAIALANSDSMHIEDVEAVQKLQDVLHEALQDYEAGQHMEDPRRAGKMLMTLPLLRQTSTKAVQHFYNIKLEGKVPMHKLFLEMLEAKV
How it was run: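 HepG2 cells transiently transfected with multiplexed GAL4-UAS reporter units driven by chimeric NR-Gal4 proteins; 24 h exposure. Reporter mRNA quantified by RT-PCR, fluorescent labelling, HpaI digestion and capillary electrophoresis; gain of signal vs DMSO.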

Measured: AC50

CCC(=O)OCCC(C)CCC=C(C)C (centres undefined)
active: [2] 41.1 µM
not listed: [16] | [17] | [18] | [19] | [20]
inactive: all other assays above

Cc1ccc2n[nH]nc2c1
not listed: [8] | [12] | [14] | [15] | [19] | [20]
inactive: all other assays above

CCCCC(CC)COCCC#N (centres undefined)
active: [2] 27.9 µM
not listed: [8] | [14] | [15] | [18] | [19] | [20]
inactive: all other assays above

Cc1ccc(C=O)cc1
not listed: [6] | [12] | [13] | [19] | [20]
inactive: all other assays above

COc1nc(C)nc(N)n1
not listed: [8] | [12] | [14] | [15] | [16] | [18] | [19] | [20]
inactive: all other assays above

CC1=CCC(O)(C(C)C)CC1 (centres undefined)
active: [2] 39.1 µM
not listed: [8] | [17] | [19] | [20]
inactive: all other assays above

C=CC(C)(CCC=C(C)C)OC=O (centres undefined)
active: [2] 24.8 µM
not listed: [8] | [13]
inactive: all other assays above
